# Measured values taken from PubChem BioAssay (EPA / NIEHS).
# Results filed as inconclusive are left out. Active and inactive are the calls of the source. The calls were made as follows, unless noted: active = hit-call score of the fitted dose curve at least 0.9, where 1 is the maximum; inconclusive = response in the unintended direction; inactive = score below 0.9.
# Assays:
# [1] = molecular target: human Peroxisome Proliferator-activated Receptor alpha (PPARa), PPARA (gene 5465) (UniProt Q07869); experiment: ATG_PPARa_TRANS: Attagene TRANS-FACTORIAL HepG2 Assay for human Peroxisome Proliferator-activated Receptor alpha (PPARa) (AID 2283001)
# Method in brief: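 HepG2 cells transiently transfected with multiplexed GAL4-UAS reporters driven by exogenous chimeric NR-Gal4 proteins; reporter mRNA measured after 24 h dosing. Read-out by RT-PCR, 6-FAM labelling, HpaI digestion and capillary electrophoresis; gain of signal versus DMSO.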
# [2] = molecular target: human Peroxisome Proliferator-activated Receptor delta (PPARd), PPARD (gene 5467) (UniProt Q03181); experiment: ATG_PPARd_TRANS: Attagene TRANS-FACTORIAL HepG2 Assay for human Peroxisome Proliferator-activated Receptor delta (PPARd) (AID 2283002)
# Method in brief: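 Fluorescence from capillary electrophoresis of labelled RT-PCR reporter fragments gives the signal; DMSO sets baseline. Cells: HepG2 transiently carrying GAL4-UAS reporter units plus chimeric nuclear receptor-Gal4 proteins, exposed to chemicals for 24 h.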
# [3] = molecular target: Peroxisome proliferator-activated receptor gamma (Homo sapiens) (UniProt P37231); experiment: ATG_PPARg_TRANS: Attagene TRANS-FACTORIAL HepG2 Assay for human Peroxisome Proliferator-activated Receptor-gamma (PPARg) (AID 2283007)
# Method in brief: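 Twenty-four hours after chemical dosing of transiently transfected HepG2 cells, isolated RNA was converted to cDNA, reporter sequences amplified and 6-FAM-labelled, then HpaI-digested and analysed by capillary electrophoresis. Signal increase against DMSO was fitted.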
# [4] = molecular target: human Retinoid X Receptor beta (RXRb), RXRB (gene 6257) (UniProt P28702); experiment: ATG_RXRb_TRANS: Attagene TRANS-FACTORIAL HepG2 Assay for human Retinoid X Receptor beta (RXRb) (AID 2283013)
# Method in brief: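 HepG2 cells were transiently transfected with multiplexed GAL4-UAS reporters and a chimeric RXRb-Gal4 construct, then exposed for 24 h. Reporter mRNA was quantified by RT-PCR, FAM labeling, HpaI digestion and capillary electrophoresis; gain of signal was scored against DMSO.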
# [5] = molecular target: human Thyroid Receptor alpha (THRa1), THRA (gene 7067) (UniProt P10827); experiment: ATG_THRa1_TRANS: Attagene TRANS-FACTORIAL HepG2 Assay for human Thyroid Receptor alpha (THRa1) (AID 2283014)
# Method in brief: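 Transient HepG2 transfection, NR-Gal4 chimera driving GAL4-UAS reporters; 24 h compound exposure; total RNA, oligo(dT) RT, PCR, fluorescent primer extension, capillary electrophoresis. Upward direction vs DMSO control.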
# [6] = molecular target: human Retinoic Acid Receptor beta (RARb), RARB (gene 5915) (UniProt P10826); experiment: ATG_RARb_TRANS: Attagene TRANS-FACTORIAL HepG2 Assay for human Retinoic Acid Receptor beta (AID 2283004)
# Method in brief: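 Readout is reporter mRNA induction: RNA reverse-transcribed, PCR-amplified, FAM-labelled, HpaI-cut and resolved by capillary electrophoresis. Transiently transfected HepG2 cells carrying exogenous NR–Gal4 chimeras were dosed for 24 h; activity fitted upward relative to DMSO.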
# [7] = molecular target: Retinoic acid receptor alpha (Homo sapiens) (UniProt P10276); experiment: ATG_RARa_TRANS: Attagene TRANS-FACTORIAL HepG2 Assay for human Retinoic Acid Receptor alpha (RARa) (AID 2283005)
# Method in brief: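 HepG2 transiently transfected with multiplex GAL4-UAS reporter units including a human RARa–GAL4 chimera; 24 h compound exposure. Reporter mRNA quantified by RT-PCR, 6-FAM labeling and capillary electrophoresis; gain of signal versus DMSO.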
# [8] = molecular target: human Retinoic Acid Receptor gamma (RARg), RARG (gene 5916) (UniProt P13631); experiment: ATG_RARg_TRANS: Attagene TRANS-FACTORIAL HepG2 Assay for human Retinoic Acid Receptor gamma (RARg) (AID 2283009)
# Method in brief: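 HepG2 transiently transfected with GAL4-UAS reporter units and chimeric NR-Gal4 constructs; 24 h compound exposure. Reporter mRNA quantified by RT-PCR, FAM labeling, HpaI digestion and capillary electrophoresis; gain-of-signal versus DMSO.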
# [9] = molecular target: Retinoic acid receptor RXR-alpha (Homo sapiens) (UniProt P19793); experiment: ATG_RXRa_TRANS: Attagene TRANS-FACTORIAL HepG2 Assay for human Retinoid X Receptor alpha (RXRa) (AID 2283012)
# Method in brief: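 HepG2 cells transiently transfected with GAL4-UAS reporter units and chimeric RXRa-Gal4 protein, treated 24 h. Reporter mRNA measured by RT-PCR, fluorescent labelling, HpaI digestion and capillary electrophoresis. Induction fitted against DMSO.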
# [10] = read-out: Intercellular Adhesion Molecule 1 (ICAM1), ICAM1 (gene 3383); experiment: BSK_3C_ICAM1: BioMAP Diversity Plus: 3C Assay for Intercellular Adhesion Molecule 1 (ICAM1) Biomarker Activity (AID 2283003; active = hit-call score of the fitted dose curve at least 0.9, where 1 is the maximum; inactive = score below 0.9); details: primary human endothelial cells (HUVEC); actives raise or lower the signal
# Method in brief: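 HUVEC primary cells stimulated under 3C conditions; ICAM1 measured by ELISA 24 h after compound dosing. Curves fitted bidirectionally against the DMSO baseline. Overt cytotoxicity checked by SRB staining of parallel cultures.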
# [11] = BSK_3C_Proliferation: Cell Proliferation Assessment in the BioMAP Diversity Plus: 3C Assay (AID 2283006; active = hit-call score of the fitted dose curve at least 0.9, where 1 is the maximum; inactive = score below 0.9;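 as to AC50: potency may reflect either rise or fall in cell number versus DMSO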); details: primary human endothelial cells (HUVEC)
# Method in brief: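 Subconfluent HUVEC (3C system) cultured with chemical; relative cell number read at 48 h by sulforhodamine B total-protein staining (0.1% SRB after 10% TCA fixation, 560 nm). Bidirectional fit relative to DMSO.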
# [12] = molecular target: Nuclear receptor subfamily 1 group I member 2 (Homo sapiens) (UniProt O75469); experiment: ATG_PXR_TRANS: Attagene TRANS-FACTORIAL HepG2 Assay for human Pregnane X Receptor (PXR) (AID 2283008)
# Method in brief: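 Read-out is fluorescence of labelled reporter cDNA fragments separated by capillary electrophoresis after RT-PCR and HpaI digestion. Source: HepG2 cells carrying PXR-GAL4/UAS reporter constructs, treated 24 h; activity fitted upward relative to DMSO.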
# [13] = read-out: E-selectin (Homo sapiens) (UniProt P16581); experiment: BSK_3C_Eselectin: BioMAP Diversity Plus: 3C Assay for Eselectin Biomarker Activity (AID 2283015; active = hit-call score of the fitted dose curve at least 0.9, where 1 is the maximum; inactive = score below 0.9;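 also: cell surface E-selectin protein quantified by ELISA 24 h after dosing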); details: primary human endothelial cells (HUVEC); actives raise or lower the signal
# Method in brief: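 HUVEC, 3C stimulation; compound exposure 24 h; E-selectin by ELISA; gain- or loss-of-signal fitted bidirectionally vs DMSO baseline.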
# [14] = read-out: Interleukin-1 alpha (IL1a), IL1A (gene 3552); experiment: BSK_BE3C_IL1a: BioMAP Diversity Plus: BE3C Assay for Interleukin-1 alpha (IL1a) Biomarker Activity (AID 2283016; active = hit-call score of the fitted dose curve at least 0.9, where 1 is the maximum; inactive = score below 0.9); details: primary human bronchial epithelial cells; actives raise or lower the signal
# Method in brief: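 Human primary bronchial epithelial cells, 24 h chemical exposure; IL-1a quantified by ELISA, fitted bidirectionally against DMSO. Cytotoxicity assessed in parallel by SRB total-protein staining at the time of measurement.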
# [15] = read-out: Monocyte Chemoattractant Protein-1 (MCP1), CCL2 (gene 6347); experiment: BSK_3C_MCP1: BioMAP Diversity Plus: 3C Assay for Monocyte Chemoattractant Protein-1 (MCP1) Biomarker Activity (AID 2283017; active = hit-call score of the fitted dose curve at least 0.9, where 1 is the maximum; inactive = score below 0.9); details: primary human endothelial cells (HUVEC); actives raise or lower the signal
# Method in brief: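 HUVEC, 3C system; 24 h chemical exposure; MCP-1 by ELISA; bidirectional curve fit vs DMSO baseline.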
# [16] = read-out: Monocyte Chemoattractant Protein-1 (MCP1), CCL2 (gene 6347); experiment: BSK_4H_MCP1: BioMAP Diversity Plus: 4H Assay for Monocyte Chemoattractant Protein-1 (MCP1) Biomarker Activity (AID 2283018; active = hit-call score of the fitted dose curve at least 0.9, where 1 is the maximum; inactive = score below 0.9); details: primary human endothelial cells (HUVEC); actives raise or lower the signal
# Method in brief: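 Human umbilical vein endothelial cells (4H system) exposed to chemicals for 24 h in 96-well format. MCP-1 measured by ELISA; bidirectional fitting against DMSO, with SRB total-protein staining in parallel cultures for cytotoxicity.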
# [17] = read-out: Human Leukocyte Antigen - DR isotype (HLADR), HLA-DRA (gene 3122); experiment: BSK_3C_HLADR: BioMAP Diversity Plus: 3C Assay for Human Leukocyte Antigen - DR isotype (HLADR) Biomarker Activity (AID 2283019; active = hit-call score of the fitted dose curve at least 0.9, where 1 is the maximum; inactive = score below 0.9;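 also: ELISA of cell-surface HLA-DR on HUVEC 24 h after dosing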); details: primary human endothelial cells (HUVEC); actives raise or lower the signal
# Method in brief: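 HUVEC, 3C stimulation, 24 h post-dose; HLA-DR by ELISA; bidirectional curve fit vs DMSO baseline; gain or loss of signal scored.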
# [18] = read-out: Interleukin-8 (IL8), CXCL8 (gene 3576); experiment: BSK_3C_IL8: BioMAP Diversity Plus: 3C Assay for Interleukin-8 (IL8) Biomarker Activity (AID 2283020; active = hit-call score of the fitted dose curve at least 0.9, where 1 is the maximum; inactive = score below 0.9); details: primary human endothelial cells (HUVEC); actives raise or lower the signal
# Method in brief: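 Primary human umbilical vein endothelial cells were dosed for 24 h. IL-8 was quantified by ELISA and fitted bidirectionally against DMSO. Cytotoxicity was assessed in parallel cultures by SRB staining at 560 nm.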
# [19] = molecular target: human RAR-related Orphan Receptor beta (RORb), RORB (gene 6096) (UniProt Q92753); experiment: ATG_RORb_TRANS: Attagene TRANS-FACTORIAL HepG2 Assay for human RAR-related Orphan Receptor beta (RORb) (AID 2283010)
# Method in brief: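 HepG2 cells transiently transfected with GAL4-UAS reporter units expressing chimeric NR-Gal4 protein; reporter mRNA measured 24 h after dosing by RT-PCR, 6-FAM labelling and capillary electrophoresis. Gain-of-signal fitted relative to DMSO baseline.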
# [20] = molecular target: human RAR-related Orphan Receptor gamma (RORg), RORC (gene 6097) (UniProt P51449); experiment: ATG_RORg_TRANS: Attagene TRANS-FACTORIAL HepG2 Assay for human RAR-related Orphan Receptor gamma (RORg) (AID 2283011)
# Method in brief: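 Transient MRTU transfection of HepG2 (TRANS format, exogenous NR-Gal4 chimera). 24 h dosing. Total RNA → oligo(dT) RT → PCR → 6-FAM labelling → HpaI cut → CE. Gain vs DMSO.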
# Chain of human RAR-related Orphan Receptor beta (RORb), RORB (gene 6096) (Q92753 whole entry, looked up, the tested form may be a part): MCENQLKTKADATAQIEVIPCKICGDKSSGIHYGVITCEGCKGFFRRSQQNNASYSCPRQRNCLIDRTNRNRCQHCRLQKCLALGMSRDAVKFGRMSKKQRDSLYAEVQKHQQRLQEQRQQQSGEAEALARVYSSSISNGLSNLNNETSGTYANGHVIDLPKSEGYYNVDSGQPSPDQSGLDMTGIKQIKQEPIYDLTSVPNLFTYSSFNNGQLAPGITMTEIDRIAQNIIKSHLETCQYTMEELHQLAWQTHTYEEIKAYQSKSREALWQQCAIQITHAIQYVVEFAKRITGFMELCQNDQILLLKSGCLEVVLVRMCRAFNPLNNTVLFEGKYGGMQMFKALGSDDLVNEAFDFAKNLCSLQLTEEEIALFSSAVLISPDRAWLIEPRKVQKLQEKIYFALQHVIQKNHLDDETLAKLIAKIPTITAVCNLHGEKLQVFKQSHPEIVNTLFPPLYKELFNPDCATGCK
# Chain of human Retinoid X Receptor beta (RXRb), RXRB (gene 6257) (P28702 whole entry, looked up, the tested form may be a part): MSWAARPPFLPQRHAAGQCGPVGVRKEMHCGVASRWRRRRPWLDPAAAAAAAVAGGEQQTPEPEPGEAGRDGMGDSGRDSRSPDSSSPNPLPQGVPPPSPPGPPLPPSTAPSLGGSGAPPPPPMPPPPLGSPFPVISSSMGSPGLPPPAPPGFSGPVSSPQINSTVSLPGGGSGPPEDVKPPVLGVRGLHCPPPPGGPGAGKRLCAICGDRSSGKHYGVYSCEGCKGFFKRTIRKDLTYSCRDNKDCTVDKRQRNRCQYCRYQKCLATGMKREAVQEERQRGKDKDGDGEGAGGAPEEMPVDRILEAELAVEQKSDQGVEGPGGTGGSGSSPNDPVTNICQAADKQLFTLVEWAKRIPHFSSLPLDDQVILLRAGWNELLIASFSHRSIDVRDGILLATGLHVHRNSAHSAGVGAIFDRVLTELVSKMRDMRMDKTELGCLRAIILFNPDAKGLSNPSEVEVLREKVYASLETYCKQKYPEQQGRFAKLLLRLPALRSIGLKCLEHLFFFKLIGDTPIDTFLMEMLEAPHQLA
# Chain of human Peroxisome Proliferator-activated Receptor delta (PPARd), PPARD (gene 5467) (Q03181 whole entry, looked up, the tested form may be a part): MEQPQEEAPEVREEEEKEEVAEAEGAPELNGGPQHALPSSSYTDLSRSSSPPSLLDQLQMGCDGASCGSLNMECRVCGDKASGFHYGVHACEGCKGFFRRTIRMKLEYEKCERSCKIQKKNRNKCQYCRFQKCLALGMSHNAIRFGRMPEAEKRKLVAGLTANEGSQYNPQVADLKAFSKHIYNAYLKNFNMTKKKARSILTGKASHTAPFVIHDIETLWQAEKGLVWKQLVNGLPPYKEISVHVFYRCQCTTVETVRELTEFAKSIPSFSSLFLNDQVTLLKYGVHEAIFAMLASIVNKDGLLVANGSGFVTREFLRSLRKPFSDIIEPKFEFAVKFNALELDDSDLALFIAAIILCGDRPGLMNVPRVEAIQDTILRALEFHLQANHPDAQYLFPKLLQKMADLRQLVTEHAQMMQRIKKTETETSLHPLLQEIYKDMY
# Chain of Nuclear receptor subfamily 1 group I member 2 (Homo sapiens) (O75469 whole entry, looked up, the tested form may be a part): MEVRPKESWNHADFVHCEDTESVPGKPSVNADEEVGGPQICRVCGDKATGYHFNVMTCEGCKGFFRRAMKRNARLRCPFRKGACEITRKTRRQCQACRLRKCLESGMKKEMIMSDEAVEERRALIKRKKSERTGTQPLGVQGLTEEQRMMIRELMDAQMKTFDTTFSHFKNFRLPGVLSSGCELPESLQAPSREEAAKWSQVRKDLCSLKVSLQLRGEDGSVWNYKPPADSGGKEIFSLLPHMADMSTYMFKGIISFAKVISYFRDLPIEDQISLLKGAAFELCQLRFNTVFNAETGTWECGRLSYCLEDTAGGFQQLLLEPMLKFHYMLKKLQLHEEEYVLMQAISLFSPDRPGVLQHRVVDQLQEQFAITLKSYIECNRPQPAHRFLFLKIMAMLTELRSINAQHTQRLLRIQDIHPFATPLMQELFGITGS
# Chain of Peroxisome proliferator-activated receptor gamma (Homo sapiens) (P37231 whole entry, looked up): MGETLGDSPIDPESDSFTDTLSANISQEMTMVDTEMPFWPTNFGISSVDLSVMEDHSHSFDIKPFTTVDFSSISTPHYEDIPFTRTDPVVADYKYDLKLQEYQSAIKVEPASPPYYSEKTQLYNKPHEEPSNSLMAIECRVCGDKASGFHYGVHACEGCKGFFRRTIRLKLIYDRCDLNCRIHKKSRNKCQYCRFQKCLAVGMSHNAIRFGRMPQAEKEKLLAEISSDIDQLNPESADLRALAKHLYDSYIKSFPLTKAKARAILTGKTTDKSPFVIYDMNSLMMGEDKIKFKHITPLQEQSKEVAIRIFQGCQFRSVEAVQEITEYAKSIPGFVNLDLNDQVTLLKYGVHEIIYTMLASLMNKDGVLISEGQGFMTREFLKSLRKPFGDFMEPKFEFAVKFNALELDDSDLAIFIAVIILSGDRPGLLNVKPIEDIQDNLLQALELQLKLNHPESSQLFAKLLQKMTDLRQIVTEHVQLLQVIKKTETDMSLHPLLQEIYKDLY
# Chain of human RAR-related Orphan Receptor gamma (RORg), RORC (gene 6097) (P51449 whole entry, looked up, the tested form may be a part): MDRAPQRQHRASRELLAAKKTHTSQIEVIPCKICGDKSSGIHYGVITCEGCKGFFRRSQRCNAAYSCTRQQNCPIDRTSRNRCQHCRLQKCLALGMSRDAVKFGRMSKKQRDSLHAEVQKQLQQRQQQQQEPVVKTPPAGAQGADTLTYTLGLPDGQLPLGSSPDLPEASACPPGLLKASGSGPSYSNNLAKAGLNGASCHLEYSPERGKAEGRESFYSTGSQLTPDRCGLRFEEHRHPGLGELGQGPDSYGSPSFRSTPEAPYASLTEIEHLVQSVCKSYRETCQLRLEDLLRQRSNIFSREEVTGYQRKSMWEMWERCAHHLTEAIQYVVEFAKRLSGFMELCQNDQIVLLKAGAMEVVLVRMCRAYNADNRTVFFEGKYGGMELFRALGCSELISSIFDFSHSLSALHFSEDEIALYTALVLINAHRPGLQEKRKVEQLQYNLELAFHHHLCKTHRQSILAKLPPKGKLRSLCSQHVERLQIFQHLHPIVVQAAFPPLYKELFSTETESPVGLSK
# Chain of Retinoic acid receptor RXR-alpha (Homo sapiens) (P19793 whole entry, looked up, the tested form may be a part): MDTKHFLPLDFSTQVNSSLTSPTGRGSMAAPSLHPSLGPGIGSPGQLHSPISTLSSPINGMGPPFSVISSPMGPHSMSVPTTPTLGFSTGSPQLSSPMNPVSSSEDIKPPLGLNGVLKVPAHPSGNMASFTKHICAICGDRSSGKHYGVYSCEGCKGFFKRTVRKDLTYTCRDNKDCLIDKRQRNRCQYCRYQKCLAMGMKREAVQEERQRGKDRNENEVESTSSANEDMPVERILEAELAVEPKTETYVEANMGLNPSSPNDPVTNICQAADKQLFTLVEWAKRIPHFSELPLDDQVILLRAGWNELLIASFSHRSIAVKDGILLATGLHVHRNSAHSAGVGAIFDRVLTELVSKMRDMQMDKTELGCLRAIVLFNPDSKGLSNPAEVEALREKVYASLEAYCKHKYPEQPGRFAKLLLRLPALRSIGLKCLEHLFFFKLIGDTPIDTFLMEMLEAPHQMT
# Chain of E-selectin (Homo sapiens) (P16581 whole entry, looked up): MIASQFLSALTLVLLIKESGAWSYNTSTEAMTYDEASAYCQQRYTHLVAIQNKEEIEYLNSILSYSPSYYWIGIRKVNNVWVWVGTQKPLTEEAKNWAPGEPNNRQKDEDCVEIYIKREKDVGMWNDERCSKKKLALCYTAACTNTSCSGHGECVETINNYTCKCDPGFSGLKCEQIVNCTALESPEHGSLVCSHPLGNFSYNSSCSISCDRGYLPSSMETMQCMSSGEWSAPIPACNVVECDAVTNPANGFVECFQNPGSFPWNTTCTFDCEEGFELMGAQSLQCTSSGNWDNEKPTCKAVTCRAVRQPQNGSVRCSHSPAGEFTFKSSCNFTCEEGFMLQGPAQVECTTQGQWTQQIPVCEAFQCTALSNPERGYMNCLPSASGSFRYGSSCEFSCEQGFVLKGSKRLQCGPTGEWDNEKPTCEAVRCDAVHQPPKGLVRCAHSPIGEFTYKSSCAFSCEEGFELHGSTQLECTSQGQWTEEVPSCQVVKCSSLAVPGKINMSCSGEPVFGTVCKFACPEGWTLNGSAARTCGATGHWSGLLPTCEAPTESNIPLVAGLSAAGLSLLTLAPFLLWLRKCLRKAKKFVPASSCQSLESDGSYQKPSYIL
# Chain of human Retinoic Acid Receptor gamma (RARg), RARG (gene 5916) (P13631 whole entry, looked up, the tested form may be a part): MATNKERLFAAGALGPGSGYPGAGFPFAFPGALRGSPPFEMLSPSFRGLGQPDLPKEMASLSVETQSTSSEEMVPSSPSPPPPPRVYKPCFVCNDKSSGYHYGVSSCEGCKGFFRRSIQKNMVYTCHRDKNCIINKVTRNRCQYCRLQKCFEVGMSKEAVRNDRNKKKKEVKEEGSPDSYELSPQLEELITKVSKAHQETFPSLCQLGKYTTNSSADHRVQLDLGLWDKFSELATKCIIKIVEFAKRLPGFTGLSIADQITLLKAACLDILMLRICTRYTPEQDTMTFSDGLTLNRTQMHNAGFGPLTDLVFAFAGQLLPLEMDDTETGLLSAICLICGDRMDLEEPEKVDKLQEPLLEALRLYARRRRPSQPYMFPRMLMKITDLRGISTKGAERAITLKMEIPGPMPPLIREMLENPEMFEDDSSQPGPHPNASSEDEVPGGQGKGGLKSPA
# Chain of human Thyroid Receptor alpha (THRa1), THRA (gene 7067) (P10827 whole entry, looked up, the tested form may be a part): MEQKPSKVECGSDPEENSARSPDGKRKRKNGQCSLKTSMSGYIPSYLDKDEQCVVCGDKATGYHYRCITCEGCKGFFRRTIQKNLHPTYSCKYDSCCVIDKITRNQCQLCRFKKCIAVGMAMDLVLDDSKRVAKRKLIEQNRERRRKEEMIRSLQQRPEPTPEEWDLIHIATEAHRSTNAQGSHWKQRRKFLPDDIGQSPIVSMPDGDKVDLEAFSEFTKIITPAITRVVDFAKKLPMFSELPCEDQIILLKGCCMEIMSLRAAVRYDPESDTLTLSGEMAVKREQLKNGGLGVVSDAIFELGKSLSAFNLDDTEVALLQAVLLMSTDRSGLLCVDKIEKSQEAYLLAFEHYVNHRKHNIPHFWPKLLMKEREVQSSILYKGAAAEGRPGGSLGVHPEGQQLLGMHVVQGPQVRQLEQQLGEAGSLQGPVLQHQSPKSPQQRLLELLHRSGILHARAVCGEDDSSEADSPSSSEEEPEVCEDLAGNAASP
compound,measurement,setting,value
CCCCCCCCCCCCN(CCCCCCCCCCCC)CCCCCCCCCCCC,outcome,[1],inactive
same,outcome,[2],inactive
same,outcome,[3],inactive
same,outcome,[4],inactive
same,outcome,[5],inactive
O=C(O)CCCCCCCC(=O)O,outcome,[1],inactive
same,outcome,[6],inactive
same,outcome,[7],inactive
same,outcome,[3],inactive
same,outcome,[8],inactive
same,outcome,[9],inactive
O=C(O)c1cn(C2CC2)c2cc(N3CCNCC3)c(F)cc2c1=O,outcome,[1],inactive
same,outcome,[10],inactive
same,outcome,[11],inactive
same,outcome,[3],inactive
same,outcome,[12],inactive
same,outcome,[9],inactive
same,outcome,[4],inactive
same,outcome,[13],inactive
same,outcome,[14],inactive
same,outcome,[15],inactive
same,outcome,[16],inactive
same,outcome,[17],inactive
same,outcome,[18],inactive
O=C(O)C[C@H](O)C[C@H](O)/C=C/c1c(C2CC2)nc2ccccc2c1-c1ccc(F)cc1,outcome,[1],inactive
same,outcome,[10],inactive
same,AC50,[11],1.95 µM (active)
same,AC50,[3],20.2 µM (active)
same,outcome,[12],inactive
same,outcome,[19],inactive
same,outcome,[9],inactive
same,outcome,[4],inactive
same,outcome,[5],inactive
same,outcome,[13],inactive
same,AC50,[14],1.43 µM (active)
same,outcome,[15],inactive
same,AC50,[16],0.551 µM (active)
same,outcome,[17],inactive
same,outcome,[18],inactive
O=Cc1ccc(Cl)c([N+](=O)[O-])c1,outcome,[1],inactive
same,outcome,[2],inactive
same,AC50,[3],100 µM (active)
same,outcome,[20],inactive
same,outcome,[5],inactive
C[C@H]1C[C@@H]2[C@H]([C@@H](O)C[C@@]3(C)[C@H]2CC[C@]3(O)C(=O)CO)[C@@]2(C)C=CC(=O)C=C12,outcome,[1],inactive
same,outcome,[10],inactive
same,outcome,[11],inactive
same,outcome,[12],inactive
same,outcome,[4],inactive
same,outcome,[13],inactive
same,outcome,[14],inactive
same,outcome,[15],inactive
same,outcome,[16],inactive
same,outcome,[17],inactive
same,outcome,[18],inactive
c1ccc(CCCc2ccccn2)cc1,outcome,[1],inactive
same,AC50,[3],50.7 µM (active)
same,AC50,[12],18.6 µM (active)
CCCC[n+]1ccccc1,outcome,[1],inactive
same,outcome,[6],inactive
same,outcome,[7],inactive
same,outcome,[12],inactive
same,outcome,[8],inactive
same,outcome,[4],inactive
CCc1c(C)cc(N)c(CC)c1N,outcome,[1],inactive
same,outcome,[10],inactive
same,outcome,[11],inactive
same,outcome,[3],inactive
same,outcome,[20],inactive
same,outcome,[9],inactive
same,outcome,[4],inactive
same,outcome,[13],inactive
same,outcome,[14],inactive
same,outcome,[15],inactive
same,outcome,[16],inactive
same,outcome,[17],inactive
same,outcome,[18],inactive
CCCCOCCOCCOCCOCCO,outcome,[1],inactive
same,outcome,[2],inactive
same,outcome,[20],inactive
CCCC(C)C=O (stereo not drawn),outcome,[1],inactive
same,outcome,[3],inactive
same,outcome,[12],inactive
same,outcome,[19],inactive
same,outcome,[20],inactive
same,outcome,[9],inactive
same,outcome,[4],inactive
CC(CN1c2ccccc2Sc2ccccc21)N(C)C (stereo not drawn),outcome,[1],inactive
same,AC50,[3],47.8 µM (active)
same,AC50,[12],6.83 µM (active)
same,outcome,[8],inactive
same,outcome,[9],inactive
same,outcome,[5],inactive
COc1nc(C)nc(N)n1,outcome,[1],inactive
same,outcome,[3],inactive
same,outcome,[19],inactive
same,outcome,[9],inactive
same,outcome,[4],inactive
